Source: PubChem BioAssay AID602127 (Broad Institute, 2011)
Results with a measured potency or affinity are listed apart.

biological target: Cyclin-dependent kinase 2 (Homo sapiens) (UniProt P24941); assay: inhibition of human CDK2/cyclin A – biochemical, cherry-picked samples, selectivity assay for Dyrk1A inhibitor project, dose response (AID 602127); settings: ADP-Glo luminescence, 60 min; series mostly up to 10 µM; activity change, negative = inhibition: at the top concentration

Activity change, negative = inhibition, inactive:
Brc1ccc(CNc2nccc(-c3ccc4c(c3)OCO4)n2)cc1Br 2.82%
Clc1ccc(CNc2nccc(-c3ccc4cn[nH]c4c3)n2)cc1Cl -11.3%
CN(C)S(=O)(=O)c1ccc(NC(=O)c2cc3ccccc3o2)cc1 3.94%
Cc1c(-c2ccnc(NCc3ccc(Cl)cc3)n2)sc(=O)n1C 2.58%
COc1cccc(NC(=O)c2sc(NC(=O)c3ccncc3)nc2C)c1 -3.42%
COCCNC(=O)c1ccc2c(c1)nc(C)n2-c1cccc(F)c1 1.17%
Clc1ccc(CNc2ccnc(-c3ccc4[nH]ncc4c3)n2)cc1Cl -5.16%
Cc1ccsc1CNc1ncnc2ccc(-c3ccc4c(c3)OCO4)cc12 -11.8%
COc1cccc(NC(=O)Nc2ccc3c(c2)N(C)C(=O)CS3)c1 -5.88%
CCCNc1ncnc2ccc(-c3ccc4c(c3)OCO4)cc12 -5.98%
O=C(Nc1nc2ccc(Cl)cc2s1)C1CCCO1 (stereo not drawn) -16.6%
Cc1ccc(CNc2ncnc3ccc(-c4ccc5c(c4)OCO5)cc23)o1 -4.91%
Clc1ccc(Nc2nccc(-c3ccc4c(c3)OCO4)n2)cc1 14%
